In PubChem BioAssay AID1671194 (National Center for Advancing Translational Sciences (NCATS), 2021):
Hit rate of the full screen: of about 140,000 compounds, about 240 (0.17%) were called active. Inconclusive results (about 9%) are left out. The call rests on the fitted dose curve; in most records, active means well fitted inhibition curve with a large enough effect; inconclusive means small, poorly fitted or top-dose-only effect; inactive means no such curve, though single readings can be large or run the other way. Shown is part of a subset that was picked to be rich in actives. Where a call stands in place of a potency, no number is given.

experiment: Primary qHTS assay for inhibitors of alpha-synuclein gene (SNCA) expression; details: HEK-293 SNCA-luciferase knock-in, luminescence, 24 h; series mostly up to 57.2 µM; further: nearly all actives have a fitted effect of over 45% in size
From the text: Assay Submitter (PI): Daniel R. Scoles Ph.D.
Department of Neurology, University of Utah, Salt Lake City, Utah
Accumulation of alpha-synuclein is a main underlying pathological feature of Parkinson's disease (PD) and alpha-synucleinopathies, for which lowering expression of the alpha-synuclein gene (SNCA) is a potential therapeutic avenue. Using a cell-based luciferase reporter of SNCA expression we performed a quantitative high throughput screen (qHTS) of 155,885 compounds in dose response. The screening assay was generated using genome editing to insert the luciferase gene downstream and in frame of the SNCA gene in HEK-293 cells (1). A viability counterscreen using GF-AFC was used to eliminate cytotoxic and false positive compounds. After in silico analysis (clustering, removal of frequent hitter nuisance chemotypes), inhibitor compounds from the primary screen were selected for follow up and re-tested at 11-doses in the SNCA-luc cells (luciferase and GF-AFC confirmation), and in CMV-luc expressing cell line to flag general transcriptional repressors.
Described herein are the results of the primary screen for SNCA inhibitors; decrease in luciferase signal (inhibition of the SNCA gene expression) is the desired output for this assay.
1. Dansithong, W., Paul, S., Scoles, D. R., Pulst, S. M., and Huynh, D. P. (2015) Generation of SNCA Cell Models Using Zinc Finger Nuclease (ZFN) Technology for Efficient High-Throughput Drug Screening. PLoS ONE 10, e0136930.
SEQUENCE No. (e.g., 1, 2, 3, etc.); […] (e.g., Cells, Incubation, Reagent, etc.); VALUE; DESCRIPTION
1; Cells; 4 uL; Dispense 1500 HEK-293-SNCA-luc cells/well into Greiner 1536-well white / solid bottom tissue culture treated plate. The plate was covered with metal lids with gas-exchange holes.
2; Incubate; 24 hours; Incubate at 37C, 5% CO2, 95% RH.
3; Compounds; 23 nL; Compounds and controls were transferred via a Kalypsys Pin Tool (Wako USA) equipped with a 1536-slotted pin array. The plate was covered with metal lids with gas-exchange holes.
4; Incubate; 24 hours; Incubate at 37C, 5% CO2, 95% RH.
5; Dispense; 1 uL; Dispense Gly-Phe-7-amino-4-trifluoromethylcoumarin (GF-AFC, prepared at 125 uM in PBS) was added. The plate was covered with metal lids with gas-exchange holes.
6; Incubate; 30 min; Incubate at 37C, 5% CO2.
7; Detector; Fluorescence; Measure fluorescence with ViewLux microplate reader (PerkinElmer) equipped with 405/10 excitation and 540/25 emission filters.
8; Dispense; 3 uL; Dispense ONE-Glo ([…]) lucifase detection reagent was added to each well. Plates were covered with metal lids with gas-exchange holes.
9; Incubate; 15 min; Incubate at room temperature.
10; Detector; Luminescence; Measure luminescence with ViewLux microplate reader (PerkinElmer) equipped with clear filters.
NOTES (numbers refer to sequence above)
1; HEK-293-SNCA-luc were cultured and suspended in phenol-red free DMEM (4.5 g/L glucose, 25 mM HEPES, cat #21063 (Thermo)).
3; Compounds were added to the assay plate in an 11-point intra plate dose response, 1:3 titration in DMSO with a final concentration range of […]. Vehicle-only plates, with DMSO being pin-transferred to every well, were inserted at the beginning of screening runs to confirm expected assay performance. […]
10; Signals were analyzed, and dose-response curves were fit using the Hill equation. […]
Potency means the concentration at half of the fitted maximal effect.

**Q.** Which Potency does the source give for CC[C@H]1C=CC=CC[C@@H](C)[C@H](O)[C@@](C)(O)C(=O)[C@@H](C)[C@H](O)[C@@H](C)C(=O)[C@@H](C)[C@H](O)[C@@H](C)C=CC(=O)O[C@@H]2[C@@H](C)[C@H](CC1)O[C@]1(CC[C@H](C)[C@H](C[C@@H](C)O)O1)[C@H]2C here?
**A.** 1.71 µM (active)

**Q.** With CCOC(=O)[C@H]1CN(C(=O)NC2CCCC2)[C@]2(C)C(=O)Nc3ccccc3[C@H]12 as the molecule, how does the Potency read?
**A.** inactive

**Q.** With CC(=Cc1csc(C)n1)[C@@H]1C[C@H]2O[C@]2(C)CCC[C@H](C)[C@@H](O)[C@@H](C)C(=O)C(C)(C)[C@@H](O)CC(=O)O1 as the molecule, how does the Potency read?
**A.** inactive

**Q.** Which Potency does the source give for Cc1nc(-c2ccc(C(F)(F)F)cc2)cc([C@H]2CN3CC[C@H]2C[C@@H]3CNC(=O)C2CCC2)n1 here?
**A.** inactive

**Q.** With CN(Cc1ccccc1)C[C@H]1CN2CC[C@H]1C[C@@H]2CNC(=O)Nc1ccsc1 as the molecule, how does the Potency read?
**A.** inactive
